# Measurements reported in ChEMBL document CHEMBL1961873, “Compounds: GSK PKIS; Assays: Nanosyn kinase panel” (2012).
# “And” between values parts separate entries of the source, which are not always exact repeats. Identical values can stand only once.
# How the values were obtained:
# [1] = target: Tyrosine-protein kinase Fer (Homo sapiens) (UniProt P16591); details: at 1 µM
# [2] = target: Tyrosine-protein kinase Fes/Fps (Homo sapiens) (UniProt P07332); details: at 0.1 µM
# [3] = target: Tyrosine-protein kinase Fes/Fps (Homo sapiens) (UniProt P07332); details: at 1 µM
# [4] = target: Fibroblast growth factor receptor 1 (Homo sapiens) (UniProt P11362); details: at 0.1 µM
# [5] = target: Fibroblast growth factor receptor 1 (Homo sapiens) (UniProt P11362); details: at 1 µM
# [6] = target: Fibroblast growth factor receptor 2 (Homo sapiens) (UniProt P21802); details: at 0.1 µM
# [7] = target: Fibroblast growth factor receptor 2 (Homo sapiens) (UniProt P21802); details: at 1 µM
# [8] = target: Fibroblast growth factor receptor 3 (Homo sapiens) (UniProt P22607); details: at 0.1 µM
# [9] = target: Fibroblast growth factor receptor 3 (Homo sapiens) (UniProt P22607); details: at 1 µM
# [10] = target: Fibroblast growth factor receptor 4 (Homo sapiens) (UniProt P22455); details: at 0.1 µM
# [11] = target: Fibroblast growth factor receptor 4 (Homo sapiens) (UniProt P22455); details: at 1 µM
# [12] = target: Tyrosine-protein kinase Fgr (Homo sapiens) (UniProt P09769); details: at 0.1 µM
# [13] = target: Tyrosine-protein kinase Fgr (Homo sapiens) (UniProt P09769); details: at 1 µM
# [14] = target: Vascular endothelial growth factor receptor 1 (Homo sapiens) (UniProt P17948); details: at 0.1 µM
# [15] = target: Vascular endothelial growth factor receptor 1 (Homo sapiens) (UniProt P17948); details: at 1 µM
# [16] = target: Receptor-type tyrosine-protein kinase FLT3 (Homo sapiens) (UniProt P36888); details: at 0.1 µM
# [17] = target: Receptor-type tyrosine-protein kinase FLT3 (Homo sapiens) (UniProt P36888); details: at 1 µM
# [18] = test system: T1, Receptor-type tyrosine-protein kinase FLT3 (Homo sapiens), P36888 [D835Y]; details: at 0.1 µM
# T1 sequence (whole entry): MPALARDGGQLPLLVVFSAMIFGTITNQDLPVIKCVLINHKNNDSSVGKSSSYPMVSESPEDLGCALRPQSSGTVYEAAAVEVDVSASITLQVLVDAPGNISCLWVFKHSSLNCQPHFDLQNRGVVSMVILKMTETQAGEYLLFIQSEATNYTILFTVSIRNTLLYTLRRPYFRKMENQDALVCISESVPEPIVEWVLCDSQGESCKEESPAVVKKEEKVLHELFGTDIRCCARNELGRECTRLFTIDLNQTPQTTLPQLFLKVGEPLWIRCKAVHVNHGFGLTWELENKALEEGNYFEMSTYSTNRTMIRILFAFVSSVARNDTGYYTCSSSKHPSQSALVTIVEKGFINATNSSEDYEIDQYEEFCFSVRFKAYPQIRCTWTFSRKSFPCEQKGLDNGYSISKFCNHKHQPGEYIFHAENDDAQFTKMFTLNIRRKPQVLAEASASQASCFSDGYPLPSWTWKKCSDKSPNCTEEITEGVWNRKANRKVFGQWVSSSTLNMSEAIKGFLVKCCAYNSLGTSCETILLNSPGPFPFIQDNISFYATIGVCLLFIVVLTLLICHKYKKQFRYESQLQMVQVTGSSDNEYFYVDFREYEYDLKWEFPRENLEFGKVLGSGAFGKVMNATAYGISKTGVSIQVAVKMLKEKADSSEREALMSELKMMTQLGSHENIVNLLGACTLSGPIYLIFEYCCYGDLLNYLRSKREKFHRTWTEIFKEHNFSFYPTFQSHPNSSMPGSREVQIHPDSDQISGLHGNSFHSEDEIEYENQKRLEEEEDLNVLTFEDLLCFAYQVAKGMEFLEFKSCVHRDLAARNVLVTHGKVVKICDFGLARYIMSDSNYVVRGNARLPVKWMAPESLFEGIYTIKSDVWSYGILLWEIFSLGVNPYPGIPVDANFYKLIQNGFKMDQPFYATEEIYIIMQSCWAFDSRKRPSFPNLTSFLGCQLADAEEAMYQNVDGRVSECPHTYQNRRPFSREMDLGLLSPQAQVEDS
# [19] = target: Non-receptor tyrosine-protein kinase TYK2 (Homo sapiens) (UniProt P29597); details: at 1 µM;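 note: values are mean percent inhibition of TYK2 kinase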
# [20] = target: T2, Tyrosine-protein kinase receptor TYRO3 (Homo sapiens) (UniProt Q06418); details: at 0.1 µM;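 note: reported percentages are averaged inhibition values of TYRO3 kinase activity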
# T2 sequence (whole entry): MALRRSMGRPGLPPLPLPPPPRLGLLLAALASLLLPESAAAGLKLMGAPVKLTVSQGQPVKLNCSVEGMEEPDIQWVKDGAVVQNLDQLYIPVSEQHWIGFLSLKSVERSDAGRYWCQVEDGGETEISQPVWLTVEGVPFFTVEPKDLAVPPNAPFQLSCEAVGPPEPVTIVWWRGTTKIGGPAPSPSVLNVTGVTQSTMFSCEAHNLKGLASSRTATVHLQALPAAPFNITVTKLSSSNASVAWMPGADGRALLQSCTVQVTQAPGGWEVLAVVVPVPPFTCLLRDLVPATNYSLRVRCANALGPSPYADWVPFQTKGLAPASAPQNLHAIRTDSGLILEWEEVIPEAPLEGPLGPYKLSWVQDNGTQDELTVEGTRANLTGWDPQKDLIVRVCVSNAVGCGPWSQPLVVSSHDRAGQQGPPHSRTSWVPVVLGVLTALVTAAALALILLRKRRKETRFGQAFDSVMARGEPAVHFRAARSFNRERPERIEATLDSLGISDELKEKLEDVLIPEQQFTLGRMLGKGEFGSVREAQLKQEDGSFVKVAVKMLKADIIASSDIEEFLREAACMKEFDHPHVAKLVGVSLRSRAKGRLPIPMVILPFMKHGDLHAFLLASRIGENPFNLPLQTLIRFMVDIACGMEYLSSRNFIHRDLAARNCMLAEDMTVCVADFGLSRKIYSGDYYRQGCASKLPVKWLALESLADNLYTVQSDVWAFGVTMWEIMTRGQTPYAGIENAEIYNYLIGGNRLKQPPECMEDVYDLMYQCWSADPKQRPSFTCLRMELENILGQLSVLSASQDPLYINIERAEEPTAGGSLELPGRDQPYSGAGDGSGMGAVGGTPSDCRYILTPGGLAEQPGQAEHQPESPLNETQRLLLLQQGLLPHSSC
# Fibroblast growth factor receptor 2 (Homo sapiens), sequence (P21802 22-821 limits assumed): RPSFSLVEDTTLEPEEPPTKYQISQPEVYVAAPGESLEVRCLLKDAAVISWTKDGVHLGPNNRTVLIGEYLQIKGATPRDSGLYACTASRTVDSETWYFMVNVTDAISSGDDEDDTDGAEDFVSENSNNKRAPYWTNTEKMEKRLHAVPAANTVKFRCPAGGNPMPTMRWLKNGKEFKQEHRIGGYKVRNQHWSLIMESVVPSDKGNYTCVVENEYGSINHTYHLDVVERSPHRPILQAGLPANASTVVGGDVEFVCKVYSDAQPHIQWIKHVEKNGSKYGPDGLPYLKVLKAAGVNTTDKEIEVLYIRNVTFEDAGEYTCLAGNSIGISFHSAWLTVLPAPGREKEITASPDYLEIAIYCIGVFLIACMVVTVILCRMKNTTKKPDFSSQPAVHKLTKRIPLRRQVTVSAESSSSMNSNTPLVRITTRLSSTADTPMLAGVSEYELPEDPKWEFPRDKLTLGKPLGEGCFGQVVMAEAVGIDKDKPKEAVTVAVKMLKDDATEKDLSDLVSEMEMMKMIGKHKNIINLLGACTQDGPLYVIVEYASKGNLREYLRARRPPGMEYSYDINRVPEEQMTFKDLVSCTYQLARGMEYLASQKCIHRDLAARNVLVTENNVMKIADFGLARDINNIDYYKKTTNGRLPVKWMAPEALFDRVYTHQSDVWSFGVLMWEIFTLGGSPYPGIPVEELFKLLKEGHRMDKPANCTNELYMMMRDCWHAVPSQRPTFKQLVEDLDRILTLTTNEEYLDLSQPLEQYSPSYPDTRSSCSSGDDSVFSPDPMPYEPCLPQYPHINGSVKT
# Fibroblast growth factor receptor 3 (Homo sapiens), sequence (P22607 23-806 limits assumed): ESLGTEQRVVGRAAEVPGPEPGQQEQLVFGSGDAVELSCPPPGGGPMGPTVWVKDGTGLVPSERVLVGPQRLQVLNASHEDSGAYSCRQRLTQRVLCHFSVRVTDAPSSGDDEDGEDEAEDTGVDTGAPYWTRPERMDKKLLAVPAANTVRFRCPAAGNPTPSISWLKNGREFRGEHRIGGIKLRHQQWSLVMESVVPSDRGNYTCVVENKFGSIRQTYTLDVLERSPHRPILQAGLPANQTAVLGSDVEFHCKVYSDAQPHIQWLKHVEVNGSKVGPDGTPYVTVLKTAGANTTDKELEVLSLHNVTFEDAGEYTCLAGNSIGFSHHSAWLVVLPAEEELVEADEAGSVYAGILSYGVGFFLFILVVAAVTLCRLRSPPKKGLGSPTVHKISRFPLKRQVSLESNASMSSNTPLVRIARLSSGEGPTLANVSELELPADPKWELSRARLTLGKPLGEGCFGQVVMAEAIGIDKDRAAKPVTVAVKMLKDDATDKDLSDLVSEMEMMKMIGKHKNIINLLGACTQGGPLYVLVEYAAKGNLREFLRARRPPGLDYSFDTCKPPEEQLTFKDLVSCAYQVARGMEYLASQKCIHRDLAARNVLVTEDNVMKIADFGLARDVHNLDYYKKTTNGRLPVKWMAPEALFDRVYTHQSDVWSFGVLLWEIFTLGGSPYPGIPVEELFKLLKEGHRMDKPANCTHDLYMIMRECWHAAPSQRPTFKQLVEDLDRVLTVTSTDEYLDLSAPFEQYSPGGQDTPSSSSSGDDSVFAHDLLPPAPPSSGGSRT
# Vascular endothelial growth factor receptor 1 (Homo sapiens), sequence (P17948 whole entry): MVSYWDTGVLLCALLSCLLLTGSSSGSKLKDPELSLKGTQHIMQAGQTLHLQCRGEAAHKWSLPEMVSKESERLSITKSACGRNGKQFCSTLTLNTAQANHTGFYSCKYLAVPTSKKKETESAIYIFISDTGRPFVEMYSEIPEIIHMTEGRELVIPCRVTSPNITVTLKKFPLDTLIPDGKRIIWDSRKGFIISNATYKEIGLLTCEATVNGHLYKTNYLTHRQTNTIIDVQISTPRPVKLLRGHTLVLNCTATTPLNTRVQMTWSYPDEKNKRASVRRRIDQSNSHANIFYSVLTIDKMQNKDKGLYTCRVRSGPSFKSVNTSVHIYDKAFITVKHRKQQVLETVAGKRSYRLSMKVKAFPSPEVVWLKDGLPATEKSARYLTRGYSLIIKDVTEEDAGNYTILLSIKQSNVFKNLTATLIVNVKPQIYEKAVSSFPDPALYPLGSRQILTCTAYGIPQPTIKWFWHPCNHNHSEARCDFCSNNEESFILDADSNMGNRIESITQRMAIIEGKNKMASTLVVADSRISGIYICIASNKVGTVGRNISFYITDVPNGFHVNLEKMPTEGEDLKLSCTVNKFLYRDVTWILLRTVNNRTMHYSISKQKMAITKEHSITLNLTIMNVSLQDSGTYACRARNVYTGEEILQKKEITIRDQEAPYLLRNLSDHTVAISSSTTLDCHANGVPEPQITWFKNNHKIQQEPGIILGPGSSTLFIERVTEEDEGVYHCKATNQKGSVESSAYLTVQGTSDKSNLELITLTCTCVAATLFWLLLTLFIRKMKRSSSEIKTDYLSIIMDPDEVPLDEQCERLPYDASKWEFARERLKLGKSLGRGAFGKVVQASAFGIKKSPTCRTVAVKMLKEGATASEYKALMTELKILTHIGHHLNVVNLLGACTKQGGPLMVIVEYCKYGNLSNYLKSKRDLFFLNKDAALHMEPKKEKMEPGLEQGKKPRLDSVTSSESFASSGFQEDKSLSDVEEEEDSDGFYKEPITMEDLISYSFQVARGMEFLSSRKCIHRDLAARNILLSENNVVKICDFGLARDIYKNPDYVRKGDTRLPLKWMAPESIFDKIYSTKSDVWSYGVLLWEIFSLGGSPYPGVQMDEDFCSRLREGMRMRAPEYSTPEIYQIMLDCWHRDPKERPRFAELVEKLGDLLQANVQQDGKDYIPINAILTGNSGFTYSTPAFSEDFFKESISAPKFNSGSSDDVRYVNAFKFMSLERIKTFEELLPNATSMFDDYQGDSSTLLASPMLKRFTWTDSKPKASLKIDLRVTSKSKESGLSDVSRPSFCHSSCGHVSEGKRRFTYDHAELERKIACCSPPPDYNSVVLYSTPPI
# Tyrosine-protein kinase Fer (Homo sapiens), sequence (P16591 whole entry, looked up): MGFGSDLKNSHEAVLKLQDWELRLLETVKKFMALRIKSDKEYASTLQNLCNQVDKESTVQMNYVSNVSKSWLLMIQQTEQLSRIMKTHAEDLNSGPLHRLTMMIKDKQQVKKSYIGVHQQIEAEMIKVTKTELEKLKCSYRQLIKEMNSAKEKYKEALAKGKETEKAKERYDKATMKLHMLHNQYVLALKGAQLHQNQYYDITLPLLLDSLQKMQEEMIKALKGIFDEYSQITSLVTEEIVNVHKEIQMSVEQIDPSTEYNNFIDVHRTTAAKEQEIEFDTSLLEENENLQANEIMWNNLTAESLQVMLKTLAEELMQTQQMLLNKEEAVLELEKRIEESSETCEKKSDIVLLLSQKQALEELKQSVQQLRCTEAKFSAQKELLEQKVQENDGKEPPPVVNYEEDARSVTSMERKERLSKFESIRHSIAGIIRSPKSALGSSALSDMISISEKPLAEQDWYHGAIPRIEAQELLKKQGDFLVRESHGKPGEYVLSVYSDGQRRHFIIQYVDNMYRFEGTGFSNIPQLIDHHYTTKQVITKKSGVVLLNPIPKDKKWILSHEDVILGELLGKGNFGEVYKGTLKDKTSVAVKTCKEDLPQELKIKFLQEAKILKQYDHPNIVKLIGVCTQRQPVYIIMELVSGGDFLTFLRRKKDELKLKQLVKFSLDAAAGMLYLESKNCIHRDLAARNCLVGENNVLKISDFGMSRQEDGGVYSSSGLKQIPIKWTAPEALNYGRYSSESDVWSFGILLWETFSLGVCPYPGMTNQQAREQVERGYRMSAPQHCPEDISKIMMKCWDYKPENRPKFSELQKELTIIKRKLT
# Tyrosine-protein kinase Fes/Fps (Homo sapiens), sequence (P07332 whole entry): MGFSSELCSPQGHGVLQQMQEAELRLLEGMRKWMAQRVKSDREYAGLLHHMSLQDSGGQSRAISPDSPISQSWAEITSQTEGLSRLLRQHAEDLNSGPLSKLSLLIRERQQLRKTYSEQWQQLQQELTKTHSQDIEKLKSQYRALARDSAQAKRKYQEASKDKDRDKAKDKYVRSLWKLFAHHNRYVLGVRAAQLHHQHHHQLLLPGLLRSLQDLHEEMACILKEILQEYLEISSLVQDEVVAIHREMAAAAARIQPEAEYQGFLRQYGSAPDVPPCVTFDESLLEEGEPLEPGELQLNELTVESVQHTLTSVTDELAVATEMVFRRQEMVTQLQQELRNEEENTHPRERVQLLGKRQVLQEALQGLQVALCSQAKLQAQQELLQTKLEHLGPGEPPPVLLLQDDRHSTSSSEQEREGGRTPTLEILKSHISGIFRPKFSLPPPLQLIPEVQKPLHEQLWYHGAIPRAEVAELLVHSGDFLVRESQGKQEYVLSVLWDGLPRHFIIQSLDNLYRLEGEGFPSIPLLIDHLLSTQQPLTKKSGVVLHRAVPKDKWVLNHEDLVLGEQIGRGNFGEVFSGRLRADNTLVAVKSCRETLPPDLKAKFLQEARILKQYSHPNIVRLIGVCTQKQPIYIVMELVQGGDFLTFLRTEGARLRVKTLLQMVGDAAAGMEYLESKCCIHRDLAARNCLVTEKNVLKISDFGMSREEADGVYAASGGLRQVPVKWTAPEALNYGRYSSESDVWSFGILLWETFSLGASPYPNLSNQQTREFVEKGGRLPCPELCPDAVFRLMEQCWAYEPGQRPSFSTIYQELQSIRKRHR
# Tyrosine-protein kinase Fgr (Homo sapiens), sequence (P09769 2-529 limits assumed): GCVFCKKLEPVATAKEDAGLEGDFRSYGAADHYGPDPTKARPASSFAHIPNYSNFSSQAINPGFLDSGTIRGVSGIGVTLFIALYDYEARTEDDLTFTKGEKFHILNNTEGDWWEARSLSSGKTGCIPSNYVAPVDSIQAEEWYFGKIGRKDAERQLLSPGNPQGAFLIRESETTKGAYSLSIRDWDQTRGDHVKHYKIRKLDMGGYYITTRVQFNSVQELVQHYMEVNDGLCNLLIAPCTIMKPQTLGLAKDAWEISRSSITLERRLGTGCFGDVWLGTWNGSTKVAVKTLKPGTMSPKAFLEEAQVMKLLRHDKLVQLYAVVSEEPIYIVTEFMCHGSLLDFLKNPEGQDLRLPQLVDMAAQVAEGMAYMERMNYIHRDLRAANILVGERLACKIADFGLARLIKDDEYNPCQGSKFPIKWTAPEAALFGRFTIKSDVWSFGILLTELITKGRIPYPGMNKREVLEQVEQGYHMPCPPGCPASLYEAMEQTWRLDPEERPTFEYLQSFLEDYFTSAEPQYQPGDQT
SMILES,inhibition [1],inhibition [2],inhibition [3],inhibition [4],inhibition [5],inhibition [6],inhibition [7],inhibition [8],inhibition [9],inhibition [10] [%],inhibition [11],inhibition [12],inhibition [13],inhibition [14],inhibition [15],inhibition [16],inhibition [17],inhibition [18],inhibition [19],inhibition [20]
CCOc1ccc2c(-c3ccnc(Nc4cc(OC)cc(C(F)(F)F)c4)n3)cnn2n1,8.05%,0.16%,0.05%,4.3%,-0.38%,-1.84%,3.9%,1.13%,2.09%,0.25,3.56%,1.32%,9.11%,1.04%,5.65%,2.11%,15.1%,2.53%,1.53%,1.46%
FC(F)(F)CNc1nccc(-c2cnn3ncccc23)n1,0.92%,2.11%,1.66%,4.83%,2.89%,4.25%,3.09%,3.73%,2.58%,1.62,-0.36%,2.09%,3.01%,-0.04%,0.56%,0.41%,-1.47%,-2.63%,-2.6%,0.93%
COc1ccccc1-c1cc(/C=C2\C(=O)Nc3ncc(Br)cc32)cc(Br)c1O,9.31%,3.24%,4.41%,3.85%,14%,6.66%,18%,8.55%,14%,-0.86,1.97%,2.7%,11.6%,3.32%,4.73%,4.36%,6.62%,-5.55%,-1.22%,7.47%
CN1CCC(n2cnc(-c3ccc(F)cc3)c2-c2ccnc(NCCO)n2)CC1,7.14%,2.72%,3.24%,3.14%,-2.05%,3.73%,6.49%,7.57%,5.67%,-1.01,0.38%,5.33%,2.78%,1.32%,3.27%,1.5%,5.56%,-2.58%,-4.71%,3.69%
NC(=O)c1ccc2c(-c3ccnc(NCCCO)n3)c(-c3ccc(F)cc3)nn2c1,6.71%,3%,5.19%,8.04%,8.15%,4.29%,9.62%,5.45%,7.13%,0.14,1.22%,3.07%,12.1%,3.74%,3.53%,4.12%,5.06%,2.33%,-5.12%,3.03%
Fc1cccc(COc2ccc(Nc3ncncc3C#Cc3ccccc3)cc2Cl)c1,6.06%,2.55%,3.61%,2.88%,2.38%,4.03%,5.85%,4.99%,3.8%,0.25,0.25%,5.41%,2.24%,1.51%,1.02%,2.67%,5.4%,4.26%,-1.45%,2.1%
CN1CCC(C(=O)Nc2n[nH]c3nc(-c4ccc(O)cc4)c(Br)cc23)CC1,5.19% and 5.02%,2.73% and 2.03%,2.01% and 1.81%,-1.64% and 2.05%,-0.75% and 5.39%,-0.3% and 14.5%,2.81% and 5.43%,1.48% and 6.04%,1.79% and 4.41%,6.09,-2.79% and 2.44%,4.74% and 1.32%,4.79% and 3.79%,-0.55% and 2.25%,1.75% and 2.84%,1.75% and 4.1%,5.59% and 2.93%,-2.26% and 1.33%,-0.92% and -0.98%,2.21% and 0.67%
CN(C)CCNC(=O)Nc1ccc(N(C)c2ccnc(Nc3ccc(CS(C)(=O)=O)cc3)n2)cc1,12.4%,3.36%,6.7%,27.9%,9.1%,5.38%,8.82%,6.17%,5.98%,1.63,2.84%,1.07%,9.57%,4.18%,8.87%,16%,58.6%,-5.17%,-3.31%,2.66%
CC(C)c1ccc(-c2cc(-c3c[nH]nc3-c3ccccn3)ccn2)cc1,2.58%,0.8%,1.23%,6.6%,1.8%,-0.22%,3.83%,3.55%,1.81%,0.39,0.16%,0.18%,1.8%,0.29%,6.12%,-2.11%,2.26%,1.43%,-0.96%,1.06%
Cc1cc(O)cc(C)c1/C=C/c1cncc(C(=O)OC(C)(C)C)c1,3.02%,1.48%,2.34%,1.91%,3.93%,1.65%,5.08%,7.81%,7.63%,1.4,2.64%,8.01%,34%,2.02%,2.37%,2.32%,1.9%,-1.99%,-2.24%,3.2%
COc1ccc(-c2nn3ncccc3c2-c2ccnc(Nc3ccc(F)c(F)c3)n2)cc1,7.64%,2.66%,2.57%,4.92%,0.84%,5.14%,7.4%,5.17%,7.65%,1.42,0.82%,20.4%,60.8%,2.48%,6.3%,2.32%,4.16%,4.75%,-1.25%,3.56%
Cc1cc(O)cc(C)c1/C=C/c1cncc(C(N)=O)c1,1.87%,1.69%,1.94%,2.16%,7.91%,2.08%,7.34%,4.56%,4.79%,-4.55,0.95%,5.81%,38.1%,1.23%,4.11%,1.9%,2.11%,-5.07%,-0.58%,2.41%
COc1cc(N2CCN(C(C)C)CC2)ccc1Nc1nc(Nc2cccc(F)c2C(=O)O)c2cc[nH]c2n1,75.6%,18.5%,63.7%,2.19%,6.27%,7.3%,9.34%,4.65%,8.48%,-2.62,3.72%,4.76%,4%,1.38%,1.96%,0.4%,10.3%,0.23%,-2.8%,2.73%
CNC(=O)c1sc(-n2cnc3cc(OC)c(OC)cc32)cc1OCc1ccccc1C(F)(F)F,5.74%,3.32%,3.26%,-4.6%,7.69%,4.22%,7.4%,2.02%,7.23%,0.59,1.34%,4.08%,10.1%,1.22%,0.98%,2.13%,3.19%,-3.62%,-3.45%,1.67%
NS(=O)(=O)c1ccc(N/N=C2\C(=O)Nc3cccc(CCc4ccncc4)c32)cc1,5.66%,0.64%,-0.42%,5.09%,16.7%,7.6%,18.2%,6.3%,19.2%,4.76,1.66%,4.48%,10.8%,5.3%,12%,64.3%,79.3%,50.7%,-1.59%,0.03%
